# GLD-1 TGE inh: GLD-1/TGE RNA complex disruptors, primary screen, biochemical, fluorescence polarization; Female germline-specific tumor suppressor gld-1 (Caenorhabditis elegans), Q17339; purified GLD-1 + fluorescein TGE RNA; inhibition, % at 5.96 µM; 320,000 compounds, 0.44% hits; AID 2280, 2010;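 active = percent inhibition above a per-plate cutoff, the plate mean of test compounds plus 3 SD, cut at about 30% in these data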;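 also: 0% = DMSO wells with GLD-1 and probe and 100% = wells lacking GLD-1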
# MCL1-BIM inh: inhibitors of MCL1 binding to BIM-BH3, primary screen, biochemical, fluorescence polarization; Induced myeloid leukemia cell differentiation protein Mcl-1 (Homo sapiens), Q07820; GST-MCL1 / FITC-Bim-BH3 fluorescence polarization; inhibition, % at 10.9 µM; 320,000 compounds, 0.68% hits; AID 2057, 2009;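 active = inhibition above the mean inhibition of all tested compounds plus 3 SD, set per campaign, cut at about 40% in these data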;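 also: 0% = DMSO wells and 100% = unlabeled Bim-BH3 peptide control; higher means more loss of mP so more displacement of Bim peptide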
# Target sequence (Q07820 whole entry, looked up): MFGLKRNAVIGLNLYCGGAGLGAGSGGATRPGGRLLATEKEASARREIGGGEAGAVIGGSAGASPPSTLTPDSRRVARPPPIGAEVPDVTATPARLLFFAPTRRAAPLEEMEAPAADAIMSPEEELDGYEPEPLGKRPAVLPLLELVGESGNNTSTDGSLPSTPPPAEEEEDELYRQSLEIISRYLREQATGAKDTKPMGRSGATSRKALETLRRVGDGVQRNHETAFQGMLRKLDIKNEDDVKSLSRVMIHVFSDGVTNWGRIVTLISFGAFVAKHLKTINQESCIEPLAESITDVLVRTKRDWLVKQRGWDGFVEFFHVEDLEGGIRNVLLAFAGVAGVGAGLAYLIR
# Mcl1-Noxa inh: Mcl-1/Noxa binding inhibitors, primary screen, biochemical, TR-FRET, 1536-well; AID 1022, 2008; inhibition, % at 21.7 µM; 220,000 compounds, 1.5% hits; TR-FRET Mcl-1/Noxa peptide binding, 2 h; Induced myeloid leukemia cell differentiation protein Mcl-1 (Homo sapiens), Q07820;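 active = compounds that cut the protein-peptide binding signal by more than 50% relative to plate controls in a single-dose test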;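 also: His-tagged Mcl-1 with rhodamine Noxa BH3 peptide and terbium anti-His antibody; 0% = Mcl-1 plus Noxa peptide wells and 100% = peptide-only wells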
# Mcl-1 Bim block: inhibitors of Bim peptide binding to Mcl-1, primary screen, biochemical, bead-based flow cytometry, multiplex; Induced myeloid leukemia cell differentiation protein Mcl-1 (Homo sapiens), Q07820; Bim peptide-Mcl-1 binding; inhibition, % at 10 µM; 190,000 compounds, 0.1% hits; AID 1009, 2008; in the data active = inhibition above about 40%;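 also: 0% = no compound tracer wells and 100% = peptide blocker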
# Mcl1 Bid PPI: Mcl-1/Bid binding inhibitors, primary screen, biochemical, TR-FRET, 1536-well | TR-FRET Mcl-1/Bid-Dy647 peptide binding | inhibition, % at 21.7 µM | 220,000 compounds, 0.97% hits | AID 1021, 2008;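 active = compounds that cut the binding signal by more than half at the single screening dose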;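 also: His-tagged Mcl-1 with europium anti-His antibody binding Bid BH3 peptide; 0% = Mcl-1 plus peptide wells and 100% = peptide-only wells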
# BCLXL inh: inhibitors of human Bcl-xL, primary screen, biochemical, fluorescence polarization, HTS; GST-Bcl-xL / FITC-Bim BH3 peptide fluorescence polarization; inhibition, % at 10.9 µM; AID 2129, 2009; 320,000 compounds, 0.7% hits;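 active = inhibition above the mean of all tested compounds plus 3 SD, cutoff set per campaign, cut at about 30% in these data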;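 also: 0% = DMSO wells and 100% = unlabeled Bim-BH3 peptide competitor; inhibitors lower millipolarization by displacing the labeled peptide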
# Target sequence (Q07817 whole entry, looked up): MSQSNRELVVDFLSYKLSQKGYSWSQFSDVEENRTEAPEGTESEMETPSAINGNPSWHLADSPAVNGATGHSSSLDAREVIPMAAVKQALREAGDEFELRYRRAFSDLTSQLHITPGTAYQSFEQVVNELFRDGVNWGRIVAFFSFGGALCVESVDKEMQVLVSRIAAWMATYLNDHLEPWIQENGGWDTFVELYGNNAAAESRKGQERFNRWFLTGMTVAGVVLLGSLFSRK
# * = called active by the depositor; x = no result given. A selection: hits, their analogues and other compounds. The true share with any hit is near 2.3%.
SMILES,GLD-1 TGE inh,MCL1-BIM inh,Mcl1-Noxa inh,Mcl-1 Bim block,Mcl1 Bid PPI,BCLXL inh
O=C(COc1ccc(-c2nnco2)cc1)NC1CCCc2ccccc21 (stereo unspecified),0.1,1.1,9.8,5.0,60.4*,7.2
C=CCn1c(N)cc(=O)nc1SCC(=O)Nc1ccc2ccccc2c1,4.1,2.7,21.9,-2.0,-1.2,1.9
O=C(C[C@H]1C/C=C\C[C@@H](Cc2ccc(F)cc2)C(=O)O[C@H](c2ccccc2)CNC1=O)N[C@@H](CO)Cc1ccccc1,2.4,x,x,x,x,x
Cc1ccc(S(=O)(=O)CC(=O)Nc2nc(C(C)(C)C)cs2)cc1,8.8,-7.2,x,x,x,-1.1
CCN(CC)c1ccc2cc(-c3nnc(-c4ccccc4)o3)c(=O)oc2c1,-140.1,-46.4,-1.8,-15.0,5.8,-6.3
CCOc1ccccc1OC(=O)CN1C(=O)c2ccccc2C1=O,5.1,-2.5,x,x,x,5.4
CCOC(=O)CN(C(=O)CSc1nnc(CNc2ccc(F)cc2)n1C)c1ccccc1,44.8*,-9.3,13.5,2.0,-28.2,-2.1
O=C(N/N=C/c1ccco1)c1cccc(N2CCCC2=O)c1,-2.4,6.0,7.5,-3.0,-17.2,4.3
Cc1ccc(Oc2nc3ccccc3n3cccc23)cc1,0.5,5.4,8.8,-5.0,2.1,-2.7
NC(=O)c1ccsc1NC(=O)c1ccc(N2CCCC2=O)cc1,-10.1,5.2,54.9*,0.0,-1.7,3.5
CC1COC(Cn2c3ccccc3c3ccccc32)O1 (stereo unspecified),8.4,1.7,17.6,x,60.6*,5.1
C#Cc1ccc([C@H]2C=C(C(=O)O)O[C@@H](OCc3ccc(CO)cc3)C2)cc1,1.9,-0.8,7.1,-2.0,50.6*,3.5
O=C(c1cccs1)[C@@H]1[C@@H]2C(=O)N(Cc3ccc4c(c3)OCO4)C(=O)[C@@H]2C2c3ccccc3C=CN21 (stereo partly specified),39.5*,43.4*,-7.4,-3.0,-75.3,47.7*
CCN(CC)c1ccc(NC(=O)c2cccnc2)c(C)c1,6.8,8.1,15.1,-5.0,-6.2,5.7
C=CCn1c(=S)[nH]c2scc(-c3cccs3)c2c1=O,x,x,11.2,1.0,-63.5,x
O=c1ccn([C@@H]2O[C@H](COS(=O)(=O)O)[C@@H](O)[C@H]2O)c(=O)[nH]1,3.5,x,x,x,x,x
Cc1ccc(CN(C)C(=O)c2ccc(NS(=O)(=O)c3ccc4[nH]c(=O)[nH]c4c3)cc2)cc1,2.8,-4.3,x,x,x,1.6
S=C(NCCCN1CCOCC1)Nc1cccc(Cl)c1,2.8,5.0,-1.3,1.0,-45.9,2.0
Oc1ccc(/C=N/NC(=S)Nc2cccnc2)cc1O,-1.2,47.2*,59.1*,-2.0,-58.5,13.8
CCOC(=O)CSC(=S)NC(=O)c1ccc(OC)cc1,0.7,15.3,55.6*,-7.0,-94.7,6.3
O=C1Nc2ccccc2/C1=N/N=C/c1ccc(-c2ccc([N+](=O)[O-])cc2)o1,x,x,79.8*,10.0,88.6*,x
COc1ccc(CN2CCN(S(=O)(=O)c3ccc(F)cc3)CC2)cc1OC,3.5,5.0,12.8,-1.0,35.0,0.1
Cc1oc2cc3oc(=O)c(CC(=O)N[C@@H](C)C(=O)NC(Cc4ccc(Cl)cc4)C(=O)O)c(C)c3cc2c1C (stereo partly specified),5.5,5.8,x,x,x,6.4
c1ccc(Oc2nc3ccccc3n3cccc23)cc1,3.7,-1.8,8.2,-2.0,67.1*,-2.3
COCCn1c(=S)[nH]c2sc3c(c2c1=O)CCC(C)C3 (stereo unspecified),4.9,3.8,x,x,x,2.9
SMILES,GLD-1 TGE inh,MCL1-BIM inh,Mcl1-Noxa inh,Mcl-1 Bim block,Mcl1 Bid PPI,BCLXL inh
C=C1C[C@@]23CCC4[C@@](C)(CCC[C@@]4(C)C(=O)O)C2CC[C@]1(O)C3 (stereo partly specified),3.8,5.3,x,x,x,4.7
Cc1ccc(C)c(C(=O)COC(=O)CCCC(=O)Nc2cc(C(F)(F)F)ccc2Cl)c1,-2.9,4.7,13.1,27.0,94.2*,-1.4
Cc1cc(C)n(S(=O)(=O)c2ccc(F)cc2)n1,-4.4,-6.8,x,x,x,-0.5
COC(=O)C1=C(O)/C(=C\c2ccc(CNC(=O)C(=O)Nc3ccc(C)c(C)c3)o2)N=C1C,7.6,28.2,55.1*,7.0,34.0,17.7
COc1ccc(CN2C(=O)c3cccnc3C2O)cc1 (stereo unspecified),8.6,2.0,24.7,0.0,92.3*,-3.0
O=C1Nc2ccccc2C(=O)N2[C@H](c3ccc(F)cc3)[C@@H]3C(=O)N(Cc4ccccc4)C(=O)[C@@H]3[C@H]12,8.5,-2.6,x,x,x,3.3
COc1ccc2c3c(cccc13)N(C)N=C2C,42.1*,87.1*,87.3*,18.0,-46.1,97.3*
CC1=C(SCCC#N)S/C(=C2\SC(C)=C(SCCC#N)S2)S1,3.7,16.3,74.4*,-7.0,96.1*,13.1
N#C/C(=C\c1c(Oc2ccccc2Cl)nc2ccccn2c1=O)C(=O)NC1CCS(=O)(=O)C1 (stereo unspecified),-0.4,6.3,x,x,x,9.6
CCOC(=O)c1cc(C#N)c(SCC(=O)O)[nH]c1=O,2.1,4.3,-7.5,-1.0,45.9,7.3
O=c1oc2ccccc2cc1-c1nc(-c2cccs2)cs1,139.0*,5.8,1.0,14.0,7.4,-3.6
O=C(CN1C(=O)/C(=C/c2cccc(Br)c2)SC1=S)Nc1cccnc1,2.3,5.8,51.5*,-2.0,6.2,9.1
CC(C)(C)c1ccc(C(=O)Nc2c3c(nn2C(C)(C)C)CS(=O)(=O)C3)cc1,-8.8,-11.0,x,x,x,2.4
O=C(CCN1C(=O)/C(=C/c2cccc(Br)c2)SC1=S)NNC(=O)c1cccnc1,-8.0,4.5,46.0,7.0,66.8*,-6.3
OCCN1CCN(c2nc(NCc3ccco3)c3ccccc3n2)CC1,0.0,-3.9,50.8*,-1.0,0.6,0.1
CCOC(=O)C1CCN(C(=O)c2cc3c(C)cc(C)cc3[nH]2)CC1,-1.4,3.9,x,x,x,6.6

# Assay outcomes as filed in PubChem BioAssay.
